# Results published in PubChem BioAssay (Tox21).
# Values without a mark were called inactive. The source made the active and inactive calls. Calls follow the shape of the dose curve; as a rule, active = well fitted activation curve with a large enough effect in the repeat runs; inconclusive = weak or mixed curves; inactive = flat fitted curve, though single readings scatter.
# Assay: A CellTox Green Cytotoxicity Assay to monitor cytotoxicity in HEK293 cells - 0 hour (AID 1224869); also: nearly all actives have a fitted effect of over 50% in size
# Conditions: CellTox Green fluorescence; series mostly up to 76.8 µM; cytotoxicity: at the top concentration
# From the text: National Center for Advancing Translational Sciences [NCATS]
# NIH Chemical Genomics Center [NCGC]
# U.S. Environmental Protection Agency [EPA]
# National Institutes of Environmental Health Sciences [NIEHS]
# National Toxicology Program [NTP]
# Cell-based models are critical for drug discovery. Determining the natural cytotoxic effects resulting from test compounds is an essential research activity. A CellTox Green Cytotoxicity Assay to monitor cytotoxicity in real time of continues cell culture during 40 hours of the compound treatment was used to screen Tox21 10K library compounds in Hek293 cells. CellTox Green Cytotoxicity Assay is a nonlytic, homogeneous, biofluorescent method to measure cytotoxicity in cell culture after experimental manipulation. The assay system uses a proprietary asymmetric cyanine dye that is excluded from viable cells but preferentially stains the dead cell's DNA. […] Viable cells produce no appreciable increases in fluorescence. Therefore, the fluorescence signal produced by the binding interaction with dead cell DNA is proportional to cytotoxicity.
# The mixture of Hek293 cell suspension and reagents were dispensed at 600cells/6 ul/well in 1536-well tissue culture treated black solid bottom plates using a Multidrop dispenser. After the assay plates were incubated at a 37 C/5% CO2 incubator for 5 hours, 23 nL of compounds dissolved in DMSO, positive and negative controls was transferred to the assay plate by a pintool work station. The plates were incubated at 37 C for 40 hours. The fluorescence intensity were measured at 0h, 8h, 16h, 24h, 32h and 40h time points using ViewLux plate reader during compound treatment.
# % is scaled to controls: 0 for no effect and ±100 for the full control effect; potency is read from the fitted curve at half-maximal effect.
Structure (SMILES),cytotoxicity,Potency
O=C(O)CN(CCCN(CC(=O)O)CC(=O)O)CC(=O)O,-2.37% [at 15.8 µM],–
Cc1ccc2sc3cccc(C)c3c2c1,-4.9%,–
C=C[Si](C)(C)Cl,-1.84% [at 6.97 µM],–
Cn1ccnc1,-9.39%,–
CC(=O)CC(N)=O,-7.7%,–
O=C1OC(O)C(C(Cl)Cl)=C1Cl (stereo not given),-0.406%,–
O=C(Cl)c1ccc(Cl)cc1Cl,14.1%,–
CCCCCN=C(N)N/N=C/c1c[nH]c2ccc(OC)cc12,0.171% [at 35.3 µM],–
Cc1c(Cl)c(=O)oc2cc(O)ccc12,-6.05%,–
CC(c1cc(C(C)(C)C)cc(C(C)(C)C)c1O)c1cc(C(C)(C)C)cc(C(C)(C)C)c1O,-5.32%,–
CCCCC/C=C\C=C\C(=O)OCC,-1.76%,–
CCOC(=O)[C@H](O)[C@@H](O)C(=O)OCC,1.17%,–
CCCOC(=O)c1ccc(O)cc1,-1.53%,–
CO[Si](OC)(c1ccccc1)c1ccccc1,-1.82%,–
O=C(Nc1ccc([N+](=O)[O-])cc1)Nc1ccc([N+](=O)[O-])cc1 (tested in a mixture with another compound),3.09% [at 35.3 µM],–
CCCC(C)C=O (stereo not given),0.0637%,–
C/C=C/C(=O)OCC(C)C,1.93%,–
COc1ccc(OC)c(N=Nc2c(O)ccc3ccccc23)c1,-10.2%,–
O=C(NCc1ncc(C(F)(F)F)cc1Cl)c1c(Cl)cccc1Cl,6.46%,–
CCc1cccc(C)c1N(C(=O)CS(=O)(=O)O)C(C)COC (stereo not given),-13.6%,–

Structure (SMILES),cytotoxicity,Potency
C=C(C)CCO,0.463%,–
O=C1CCC(=O)N1,-18.4%,–
CCOC(=O)[C@H](C)O,0.895%,–
O=C(CCCCCCCCc1cccnc1)N1CCC(C=C(c2ccccc2)c2ccccc2)CC1,1.89%,–
CC(C)(c1ccc(Oc2ccc(N)cc2)cc1)c1ccc(Oc2ccc(N)cc2)cc1,0.416%,–
CCc1c(C)cc(N)c(CC)c1N,-0.0502%,–
Cc1ccc2nc(-c3ccc(N)cc3)sc2c1S(=O)(=O)O,0.783% [at 35.3 µM],–
O=C1CCCCCCCCCCCCCC1,3.85%,–
O=C1OC2(c3ccccc31)c1ccc(O)c(Br)c1Oc1c2ccc(O)c1Br,–,6.16 µM (active)
COCCC(=O)OC,0.023%,–
O=C(Nc1ccccc1)c1cc(Cl)ccc1O,3.09%,–
CN(C)CCOc1ccc(/C(=C(/CCCl)c2ccccc2)c2ccccc2)cc1,0.705%,–
CCC(C)(C)c1ccc(CC(C)CN2C[C@@H](C)O[C@@H](C)C2)cc1 (stereo not given in full),-11.8% [at 35.3 µM],–
C=COCCCC,16.4%,–
C=Cc1ccncc1,-3.01%,–
NCc1ccco1,21.4%,–
N#CCCOCCC#N,-7.12%,–
CCCCCc1ccc(O)cc1,-6.11%,–
CCCCCCCCOC(=O)c1cc(O)c(O)c(O)c1,-4%,–
Cc1ccc(C2OC[C@@H]3OC(c4ccc(C)cc4)O[C@H]([C@H](O)CO)[C@@H]3O2)cc1 (stereo not given in full),23.2%,–
